Data reported in PubChem BioAssay (Tox21).
Inconclusive results are not listed. The source made the active and inactive calls. Calls come from the whole dose curve; as a rule, active = well fitted curve in the direction sought with a large enough effect in the repeat runs; inconclusive = weak or mixed curves; inactive = no such curve, though single readings can be large; an effect the other way counts as inactive or inconclusive.

Experiments:
[1] = Caspase-3/7 induction in HepG2 cells by small molecules, qHTS assay (AID 1346978); note: nearly all actives have a fitted effect of over 15% in size
Procedure, shortened: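 Wild-type HepG2 cells (2,000/well) were settled 5 h at 37 C, 5% CO2, then exposed to compounds in DMSO for 17 h. Caspase-3/7 activity was read by luminescence 30 min after adding Caspase-Glo 3/7 reagent at room temperature.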

[2] = Caspase-3/7 induction in CHO-K1 cells by small molecules, qHTS cell viability counter screen (AID 1346979); note: nearly all actives have a fitted effect of over 35% in size
Procedure, shortened: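 In the same wells as the caspase read, viability of compound-treated wild-type CHO-K1 cells was assessed using CellTiter-Fluor, added after 16hr at 37C and measured by fluorescence following 1hr further incubation.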

[3] = Caspase-3/7 induction in CHO-K1 cells by small molecules, qHTS assay (AID 1346980); note: nearly all actives have a fitted effect of over 15% in size
Procedure, shortened: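 Wild-type cells were seeded at 1,500 per well and settled 5 hr at 37 C, 5% CO2, then exposed to DMSO-dissolved compounds for 17 hr. Caspase-Glo 3/7 reagent was added, and luminescence was read after 30min at room temperature.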

[4] = Caspase-3/7 induction in HepG2 cells by small molecules, qHTS cell viability counter screen (AID 1346981); note: series mostly up to about 92 µM; nearly all actives have a fitted effect of over 30% in size
Procedure, shortened: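 Viability determined by CellTiter-Fluor fluorescence in HepG2 wells also used for the luminescent Caspase-Glo 3/7 read. Compounds were present for 16 hr at 37 C, 5% CO2 before reagent addition.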

[5] = target: Nuclear receptor subfamily 1 group I member 2 (Homo sapiens) (UniProt O75469); assay: Human pregnane X receptor (PXR) small molecule agonists, qHTS assay (AID 1346982); note: nearly all actives have a fitted effect of over 35% in size; note: potency is the fitted concentration of half-maximal effect
Nuclear receptor subfamily 1 group I member 2 (Homo sapiens), sequence (O75469 whole entry, looked up): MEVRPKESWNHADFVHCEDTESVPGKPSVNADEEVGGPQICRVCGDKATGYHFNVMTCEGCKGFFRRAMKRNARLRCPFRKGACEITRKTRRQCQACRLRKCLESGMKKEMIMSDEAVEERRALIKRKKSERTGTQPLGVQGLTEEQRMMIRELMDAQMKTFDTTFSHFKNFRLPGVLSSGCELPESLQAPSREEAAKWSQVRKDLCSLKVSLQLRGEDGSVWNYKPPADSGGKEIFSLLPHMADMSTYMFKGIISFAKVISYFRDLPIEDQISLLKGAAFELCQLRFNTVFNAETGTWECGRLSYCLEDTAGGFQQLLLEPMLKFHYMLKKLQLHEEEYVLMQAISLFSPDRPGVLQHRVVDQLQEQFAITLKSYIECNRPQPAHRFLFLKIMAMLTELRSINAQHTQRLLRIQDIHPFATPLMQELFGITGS
Procedure, shortened: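 Compound-induced hPXR transactivation of a CYP3A4 luciferase reporter was scored in HepG2 PXR-Luc cells over 24 hr at 37 C, 5% CO2, by luminescence.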

[6] = target: Nuclear receptor subfamily 1 group I member 2 (Rattus norvegicus) (UniProt Q9R1A7); assay: Rat pregnane X receptor (rPXR) activation by small molecules, qHTS assay (AID 1346983); settings: rPXR luciferase reporter cells, One-Glo luminescence, 24 h; max activation: active compounds read high; note: nearly all actives have a fitted effect of over 20% in size; note: potency is the fitted concentration of half-maximal effect
Nuclear receptor subfamily 1 group I member 2 (Rattus norvegicus), sequence (Q9R1A7 whole entry, looked up): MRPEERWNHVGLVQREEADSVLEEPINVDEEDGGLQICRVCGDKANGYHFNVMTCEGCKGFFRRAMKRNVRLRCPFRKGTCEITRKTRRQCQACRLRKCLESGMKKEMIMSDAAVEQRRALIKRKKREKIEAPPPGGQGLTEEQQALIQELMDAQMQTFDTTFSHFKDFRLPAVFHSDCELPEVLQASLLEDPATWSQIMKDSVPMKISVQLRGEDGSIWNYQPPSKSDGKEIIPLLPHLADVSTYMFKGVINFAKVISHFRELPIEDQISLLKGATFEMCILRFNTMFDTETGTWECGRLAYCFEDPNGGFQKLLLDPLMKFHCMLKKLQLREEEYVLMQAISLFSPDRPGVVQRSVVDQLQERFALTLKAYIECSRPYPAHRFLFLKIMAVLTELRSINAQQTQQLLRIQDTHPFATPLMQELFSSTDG
Procedure, shortened: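 Cell-based rPXR luciferase reporter assay, 2,000 cells per well, rested 5hr at 37 C before compound addition in DMSO, then 24 hr at 37 C. One-Glo reagent was added and luminescence read after 30 min at room temperature.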

[7] = target: Nuclear receptor subfamily 1 group I member 2 (Homo sapiens) (UniProt O75469); assay: CYP3A4 induction through human pregnane X receptor (PXR) by small molecules, qHTS assay (AID 1346984); note: nearly all actives have a fitted effect of over 40% in size; note: potency is the fitted concentration of half-maximal effect
Procedure, shortened: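 Readings come from a luciferase reporter: DPX-2 cells, which are HepG2 cotransfected with PXR and a CYP3A4-promoter construct, were exposed to test compounds for 24 h at 37C before One-Glo detection.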

[8] = target: Nuclear receptor subfamily 1 group I member 2 (Homo sapiens) (UniProt O75469); assay: Human pregnane X receptor (PXR) activation by small molecules, qHTS assay (AID 1346985); note: nearly all actives have a fitted effect of over 40% in size; note: potency is the fitted concentration of half-maximal effect
Procedure, shortened: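 DPX-2 cells (HepG2 co-transfected with a PXR response element and a CYP3A4-promoter luciferase construct) were seeded at 2,000 per well, rested 5 hr at 37C, then exposed to DMSO-dissolved compounds for 24 hr. Activation was read as luciferase luminescence.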

[9] = target: Cytochrome P450 2D6 (Homo sapiens) (UniProt P10635); assay: Cytochrome P450 Family 2 Subfamily D Member 6 (CYP2D6) small molecule antagonists: luciferase reporter qHTS assay (AID 1671196); note: nearly all actives have a fitted effect of over 50% in size; note: potency is the fitted concentration of half-maximal effect; for activity change, negative = inhibition: series mostly up to about 120 µM
Cytochrome P450 2D6 (Homo sapiens), sequence (P10635 whole entry, looked up): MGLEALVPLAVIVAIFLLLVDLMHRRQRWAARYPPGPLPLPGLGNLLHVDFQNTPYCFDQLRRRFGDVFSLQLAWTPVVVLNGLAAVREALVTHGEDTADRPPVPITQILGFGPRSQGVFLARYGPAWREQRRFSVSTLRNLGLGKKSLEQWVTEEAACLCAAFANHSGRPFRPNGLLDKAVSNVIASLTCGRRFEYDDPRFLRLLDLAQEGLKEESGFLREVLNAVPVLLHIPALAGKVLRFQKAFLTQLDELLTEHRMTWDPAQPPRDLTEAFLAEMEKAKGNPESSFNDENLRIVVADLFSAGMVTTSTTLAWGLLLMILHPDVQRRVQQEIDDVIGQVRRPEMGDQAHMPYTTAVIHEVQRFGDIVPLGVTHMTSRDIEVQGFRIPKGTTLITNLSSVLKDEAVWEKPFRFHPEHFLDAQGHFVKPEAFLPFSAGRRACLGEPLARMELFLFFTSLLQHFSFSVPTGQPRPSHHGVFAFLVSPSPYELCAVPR
Procedure, shortened: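 Each well received CYP2D6 with its proluciferin substrate and chemical, sat 10 min, then got NADPH regeneration solution for 1 h at room temperature. Luminescence in RLU served as the activity measure.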

[10] = target: Cytochrome P450 1A2 (Homo sapiens) (UniProt P05177); assay: Cytochrome P450 Family 1 Subfamily A Member 2 (CYP1A2) small molecule antagonists: luciferase reporter qHTS assay (AID 1671199); note: nearly all actives have a fitted effect of over 50% in size; note: potency is the fitted concentration of half-maximal effect; for activity change, negative = inhibition: series mostly up to about 120 µM
Cytochrome P450 1A2 (Homo sapiens), sequence (P05177 whole entry, looked up): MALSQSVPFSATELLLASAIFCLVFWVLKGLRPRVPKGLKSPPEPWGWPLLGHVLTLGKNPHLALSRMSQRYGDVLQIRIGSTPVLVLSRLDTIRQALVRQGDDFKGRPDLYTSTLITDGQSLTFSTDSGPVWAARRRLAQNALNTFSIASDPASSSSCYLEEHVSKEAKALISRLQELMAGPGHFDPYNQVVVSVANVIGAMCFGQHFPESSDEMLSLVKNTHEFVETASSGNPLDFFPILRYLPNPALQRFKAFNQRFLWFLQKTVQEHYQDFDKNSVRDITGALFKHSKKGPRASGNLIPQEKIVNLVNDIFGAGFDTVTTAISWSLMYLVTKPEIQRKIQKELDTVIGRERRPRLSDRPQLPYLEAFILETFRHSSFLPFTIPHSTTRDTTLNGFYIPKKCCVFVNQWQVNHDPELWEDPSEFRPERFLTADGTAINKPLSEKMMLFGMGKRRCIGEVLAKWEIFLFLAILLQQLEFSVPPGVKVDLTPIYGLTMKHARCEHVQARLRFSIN
Procedure, shortened: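 Enzymatic CYP1A2 assay, human, luminescent: 10 min compound–enzyme–substrate preincubation, 1 h NADPH-dependent turnover, 20 min detection step, room temperature throughout. Reduced light indicates lower CYP1A2 activity.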

[11] = target: Voltage-gated inwardly rectifying potassium channel KCNH2 (Homo sapiens) (UniProt Q12809); assay: Human Ether-a-go-go-Related Gene (hERG) channel small molecule antagonists: fluorescence cell-based qHTS assay (AID 1671200); note: nearly all actives have a fitted effect of over 50% in size; note: potency is the fitted concentration of half-maximal effect;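 for activity change, negative = inhibition: hERG-expressing U2OS cells given a thallium stimulus after FluxOR II dye loading; series mostly up to about 77 µM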
Voltage-gated inwardly rectifying potassium channel KCNH2 (Homo sapiens), sequence (Q12809 whole entry, looked up): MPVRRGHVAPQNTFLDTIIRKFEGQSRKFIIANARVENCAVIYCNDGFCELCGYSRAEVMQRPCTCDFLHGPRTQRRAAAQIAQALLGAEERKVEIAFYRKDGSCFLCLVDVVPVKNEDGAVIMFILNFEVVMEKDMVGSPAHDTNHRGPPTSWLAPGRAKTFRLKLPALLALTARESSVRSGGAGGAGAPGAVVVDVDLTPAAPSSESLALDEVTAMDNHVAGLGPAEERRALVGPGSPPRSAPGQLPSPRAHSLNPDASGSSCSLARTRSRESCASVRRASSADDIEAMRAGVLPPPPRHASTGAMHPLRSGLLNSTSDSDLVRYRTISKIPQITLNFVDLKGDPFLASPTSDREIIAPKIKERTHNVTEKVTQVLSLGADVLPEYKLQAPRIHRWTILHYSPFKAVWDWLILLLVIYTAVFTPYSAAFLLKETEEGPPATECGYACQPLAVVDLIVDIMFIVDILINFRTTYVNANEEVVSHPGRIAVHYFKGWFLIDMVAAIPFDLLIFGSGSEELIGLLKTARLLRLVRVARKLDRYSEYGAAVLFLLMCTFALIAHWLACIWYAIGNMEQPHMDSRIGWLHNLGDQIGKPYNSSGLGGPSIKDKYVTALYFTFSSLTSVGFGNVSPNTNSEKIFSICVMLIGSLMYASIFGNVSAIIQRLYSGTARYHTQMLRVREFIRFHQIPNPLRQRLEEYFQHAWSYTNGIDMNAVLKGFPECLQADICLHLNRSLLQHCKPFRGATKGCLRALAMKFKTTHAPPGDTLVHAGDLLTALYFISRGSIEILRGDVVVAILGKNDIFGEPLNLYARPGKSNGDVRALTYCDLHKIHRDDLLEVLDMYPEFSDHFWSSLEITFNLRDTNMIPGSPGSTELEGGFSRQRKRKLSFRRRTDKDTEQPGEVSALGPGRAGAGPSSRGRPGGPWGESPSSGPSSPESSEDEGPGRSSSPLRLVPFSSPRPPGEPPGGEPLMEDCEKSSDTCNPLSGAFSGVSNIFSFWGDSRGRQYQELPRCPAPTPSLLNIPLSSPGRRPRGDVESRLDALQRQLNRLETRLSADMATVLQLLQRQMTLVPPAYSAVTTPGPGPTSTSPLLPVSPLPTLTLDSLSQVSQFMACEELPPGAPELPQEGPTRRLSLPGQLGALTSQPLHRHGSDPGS
Procedure, shortened: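 Quantitative HTS in hERG-U2OS cells: thallium entry through the channel reports activity, read as continuous 480/540 nm fluorescence over 2 min after stimulus addition.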

[12] = target: Cytochrome P450 3A4 (Homo sapiens) (UniProt P08684); assay: Cytochrome P450 Family 3 Subfamily A Member 4 (CYP3A4) small molecule antagonists: luciferase reporter qHTS assay (AID 1671201); note: series mostly up to about 120 µM; nearly all actives have a fitted effect of over 50% in size
Cytochrome P450 3A4 (Homo sapiens), sequence (P08684 whole entry, looked up): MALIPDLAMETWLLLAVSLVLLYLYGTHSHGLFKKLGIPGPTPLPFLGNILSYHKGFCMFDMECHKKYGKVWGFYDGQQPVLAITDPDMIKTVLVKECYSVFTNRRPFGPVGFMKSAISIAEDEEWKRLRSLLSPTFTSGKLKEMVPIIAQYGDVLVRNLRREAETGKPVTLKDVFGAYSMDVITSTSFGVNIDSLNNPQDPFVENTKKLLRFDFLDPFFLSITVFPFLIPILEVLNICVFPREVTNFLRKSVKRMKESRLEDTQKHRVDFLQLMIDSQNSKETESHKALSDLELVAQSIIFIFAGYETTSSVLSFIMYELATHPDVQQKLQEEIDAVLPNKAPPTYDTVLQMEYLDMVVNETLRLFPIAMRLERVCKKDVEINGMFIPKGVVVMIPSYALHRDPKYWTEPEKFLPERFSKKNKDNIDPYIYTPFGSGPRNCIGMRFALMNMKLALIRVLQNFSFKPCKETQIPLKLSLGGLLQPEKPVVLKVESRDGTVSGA
Procedure, shortened: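 Inhibition of CYP3A4 is measured as loss of light: the enzyme converts a proluciferin substrate to luciferin, detected luminescently. Reaction ran 1 h at room temperature with NADPH regeneration after a 10 min compound preincubation.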

[13] = target: Cytochrome P450 2C19 (Homo sapiens) (UniProt P33261); assay: Cytochrome P450 Family 2 Subfamily C Member 19 (CYP2C19) small molecule antagonists: luciferase reporter qHTS assay (AID 1671197); note: nearly all actives have a fitted effect of over 65% in size; note: potency is the fitted concentration of half-maximal effect; for activity change, negative = inhibition: series mostly up to about 120 µM
Cytochrome P450 2C19 (Homo sapiens), sequence (P33261 whole entry, looked up): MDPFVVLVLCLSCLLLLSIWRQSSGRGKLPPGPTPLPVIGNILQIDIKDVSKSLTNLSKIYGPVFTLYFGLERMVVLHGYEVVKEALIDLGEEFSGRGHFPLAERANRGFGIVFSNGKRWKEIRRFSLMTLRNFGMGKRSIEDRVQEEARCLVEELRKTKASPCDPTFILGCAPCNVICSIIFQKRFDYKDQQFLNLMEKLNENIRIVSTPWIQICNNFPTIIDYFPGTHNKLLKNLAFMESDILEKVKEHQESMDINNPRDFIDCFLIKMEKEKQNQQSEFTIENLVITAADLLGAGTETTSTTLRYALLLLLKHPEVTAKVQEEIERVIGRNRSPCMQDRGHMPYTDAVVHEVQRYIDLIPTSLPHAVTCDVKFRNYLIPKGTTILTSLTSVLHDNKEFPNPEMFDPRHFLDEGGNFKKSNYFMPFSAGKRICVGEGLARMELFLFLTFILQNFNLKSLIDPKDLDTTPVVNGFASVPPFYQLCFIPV
Procedure, shortened: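 Quantitative high-throughput screen of the Tox21 library using CYP2C19 with proluciferin substrate. Reaction: NADPH regeneration, 37C, 1 h, after 10 min compound preincubation at room temperature. Readout: luminescence.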

[14] = target: Cytochrome P450 2C9 (Homo sapiens) (UniProt P11712); assay: Cytochrome P450 Family 2 Subfamily C Member 9 (CYP2C9) small molecule antagonists: luciferase reporter qHTS assay (AID 1671198); note: nearly all actives have a fitted effect of over 50% in size; note: potency is the fitted concentration of half-maximal effect; for activity change, negative = inhibition: series mostly up to about 120 µM
Cytochrome P450 2C9 (Homo sapiens), sequence (P11712 whole entry, looked up): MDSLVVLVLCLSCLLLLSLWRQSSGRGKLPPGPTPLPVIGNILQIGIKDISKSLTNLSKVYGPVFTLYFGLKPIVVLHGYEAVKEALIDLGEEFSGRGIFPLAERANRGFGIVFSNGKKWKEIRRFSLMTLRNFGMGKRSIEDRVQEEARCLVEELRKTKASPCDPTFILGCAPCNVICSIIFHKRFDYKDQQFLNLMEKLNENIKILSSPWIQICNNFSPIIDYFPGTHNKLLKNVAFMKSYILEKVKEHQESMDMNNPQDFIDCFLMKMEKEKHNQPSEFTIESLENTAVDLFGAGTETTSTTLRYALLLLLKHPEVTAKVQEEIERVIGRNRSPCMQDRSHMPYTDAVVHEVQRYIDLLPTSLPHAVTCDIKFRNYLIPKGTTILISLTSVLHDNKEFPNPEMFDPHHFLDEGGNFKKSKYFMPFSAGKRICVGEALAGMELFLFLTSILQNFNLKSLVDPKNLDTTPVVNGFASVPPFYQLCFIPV
Procedure, shortened: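 CYP2C9 activity was measured with a P450-Glo proluciferin substrate. Enzyme–substrate mix was held with compound for 10 min at room temperature, then NADPH regeneration solution was added for 1 h at 37C. Luciferin product was read as luminescence.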
% is set by controls: 0 for no effect and ±100 for the full control effect.

c1ccc(CN(CC2=NCCN2)c2ccccc2)cc1
inactive: Potency [1] | Potency [2] | outcome [3] | Potency [4] | Potency [5] | max activation [6] -0.824% | Potency [7] | Potency [8] | Potency [10] | Potency [12]
active: Potency [9] 1.38 µM | Potency [11] 19 µM

CN(CC1(C)CCCO1)S(=O)(=O)c1ccc(Cl)c(S(N)(=O)=O)c1 (centres undefined)
active: Potency [5] 10.6 µM
inactive: Potency [1] | Potency [2] | outcome [3] | Potency [4] | Potency [9] | Potency [13] | Potency [14] | Potency [10] | Potency [11]

CCOC(=O)c1ccccc1O
inactive: Potency [1] | Potency [2] | outcome [3] | Potency [4] | Potency [5] | max activation [6] -7.66% | Potency [7] | Potency [8] | Potency [9] | Potency [13] | Potency [14] | Potency [10] | Potency [11] | Potency [12]

COc1ccccc1N1CCN(CCCNc2cc(=O)n(C)c(=O)n2C)CC1
inactive: Potency [1] | Potency [2] | outcome [3] | Potency [4] | Potency [5] | max activation [6] -1.3% | Potency [7] | Potency [8] | Potency [13] | Potency [10] | Potency [11] | Potency [12]

CO[C@@]1(NC(=O)CSCC#N)C(=O)N2C(C(=O)O)=C(CSc3nnnn3C)CS[C@@H]21
inactive: Potency [1] | Potency [2] | outcome [3] | Potency [4] | Potency [5] | max activation [6] -3.26% | Potency [7] | Potency [8] | Potency [9] | Potency [13] | Potency [11] | Potency [12]
active: Potency [10] 24.5 µM

CCN(CC)CCOc1ccc(Cc2ccccc2)cc1
active: Potency [5] 23.7 µM | Potency [7] 11.2 µM | Potency [8] 4.47 µM | Potency [9] 9.77 µM | Potency [13] 0.55 µM | Potency [11] 7.56 µM
inactive: Potency [1] | Potency [2] | outcome [3] | Potency [4] | max activation [6] -17.9% | Potency [14] | Potency [10] | Potency [12]

CN1[C@@H]2CC[C@H]1CC(OC(=O)c1c[nH]c3ccccc13)C2 (some centres undefined)
active: Potency [9] 15.5 µM | Potency [11] 19 µM
inactive: Potency [1] | Potency [2] | outcome [3] | Potency [4] | Potency [5] | Potency [13] | Potency [14] | Potency [10] | Potency [12]

CCC(=O)O[C@]1(C(=O)SCF)[C@H](C)C[C@H]2[C@@H]3C[C@H](F)C4=CC(=O)C=C[C@]4(C)[C@@]3(F)[C@@H](O)C[C@@]21C
active: Potency [5] 0.473 µM | Potency [6] 1.58 µM | Potency [8] 0.447 µM | Potency [14] 4.9 µM
inactive: Potency [1] | Potency [2] | outcome [3] | Potency [4] | Potency [7] | Potency [9] | Potency [13] | Potency [10] | Potency [11]

CCN(CC)CCNC(=O)COc1ccc(Cl)cc1
inactive: Potency [1] | Potency [2] | outcome [3] | Potency [4] | Potency [5] | max activation [6] -3.06% | Potency [7] | Potency [8] | Potency [13] | Potency [14]
active: Potency [9] 12.3 µM | Potency [11] 13.4 µM

O=C(O)[C@@H]1CSCN1
inactive: Potency [1] | Potency [2] | outcome [3] | Potency [4] | Potency [5] | max activation [6] 0.44% | Potency [7] | Potency [8] | Potency [13] | Potency [14] | Potency [10] | Potency [11] | Potency [12]

Cc1cc(NS(=O)(=O)c2ccc(N)cc2)nc(C)n1
inactive: Potency [1] | Potency [2] | outcome [3] | Potency [4] | Potency [5] | max activation [6] 1.05% | Potency [7] | Potency [8] | Potency [9] | Potency [13] | Potency [14] | Potency [10] | Potency [11] | Potency [12]

CCc1nnc(NS(=O)(=O)c2ccc(N)cc2)s1
inactive: Potency [1] | Potency [2] | outcome [3] | Potency [4] | Potency [5] | max activation [6] -2.73% | Potency [7] | Potency [8] | Potency [9] | Potency [13] | Potency [10] | Potency [11]

C[C@@H]1CN(c2c(F)c(N)c3c(=O)c(C(=O)O)cn(C4CC4)c3c2F)C[C@H](C)N1
inactive: caspase activation [1] 0.598% [at 19 µM] | activity change, negative = cytotoxicity [2] 5.21% [at 19 µM] | caspase-3/7 activation [3] -1.56% [at 19 µM] | activity change, negative = cytotoxicity [4] -0.6% [at 19 µM] | activation [5] -7.57% [at 19 µM] | max activation [6] -3.87% | Potency [7] | Potency [8] | activity change, negative = inhibition [9] -4.41% [at 23.6 µM] | activity change, negative = inhibition [13] 45.2% [at 23.6 µM] | Potency [14] | Potency [10] | activity change, negative = inhibition [11] -2.21% [at 15.8 µM] | activity change, negative = inhibition [12] -3.59% [at 23.6 µM]

CCCCCCCCCCCCCCCCOP(=O)([O-])OCC[N+](C)(C)C
inactive: Potency [1] | Potency [2] | outcome [3] | Potency [4] | Potency [5] | max activation [6] 0.239% | Potency [7] | Potency [8] | Potency [13] | Potency [14] | Potency [11] | Potency [12]

CCC(=O)Nc1ccc(O)cc1
inactive: Potency [1] | Potency [2] | outcome [3] | Potency [4] | Potency [5] | max activation [6] -1.74% | Potency [7] | Potency [8] | Potency [9] | Potency [13] | Potency [14] | Potency [11] | Potency [12]
